An excerpt weighted towards active compounds, which were near 1.3% of everything screened.
SRC2 inh: human SRC2 (NCOA2) inhibition; Q15596; HEK293 GAL4-SRC2 luciferase reporter, luminescence; inhibition, % at 9 µM; 370,000 compounds, 0.17% hits;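 active = inhibition above the mean inhibition of all tested compounds plus 3 SD, set per campaign, cut at about 52% in these data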;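 also: 0% = DMSO treated cells and 100% = cells given Gossypol at 36 µM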
LRH-1 inv ag: inverse agonists of human LRH-1 (NR5A2) | O00482 | HEK293T StAR-luciferase reporter, LRH-1 transfected, 24 h | inhibition, % at 3.6 µM | 360,000 compounds, 0.13% hits;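 active = inhibition above the mean inhibition of all tested compounds plus 3 SD, cut at about 73% in these data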;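 also: 0% = DMSO wells and 100% = reporter-only cells lacking LRH-1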
Target sequence (O00482 whole entry, looked up): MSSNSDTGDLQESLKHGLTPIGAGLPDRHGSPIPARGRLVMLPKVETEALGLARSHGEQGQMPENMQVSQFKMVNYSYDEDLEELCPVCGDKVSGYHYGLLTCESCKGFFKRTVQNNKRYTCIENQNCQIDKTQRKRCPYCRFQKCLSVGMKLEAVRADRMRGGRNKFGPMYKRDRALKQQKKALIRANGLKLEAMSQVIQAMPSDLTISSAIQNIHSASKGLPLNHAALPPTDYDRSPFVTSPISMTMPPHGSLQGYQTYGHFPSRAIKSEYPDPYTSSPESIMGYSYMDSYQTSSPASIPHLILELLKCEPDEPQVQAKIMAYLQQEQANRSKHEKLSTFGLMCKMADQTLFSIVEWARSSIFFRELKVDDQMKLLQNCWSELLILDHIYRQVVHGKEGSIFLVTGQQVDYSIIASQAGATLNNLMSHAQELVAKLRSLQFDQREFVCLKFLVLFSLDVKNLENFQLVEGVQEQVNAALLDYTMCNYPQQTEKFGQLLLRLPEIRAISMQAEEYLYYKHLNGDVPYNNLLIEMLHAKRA
Gli-Sufu antag: Gli-Sufu pathway antagonism; Sufu-KO-LIGHT fibroblasts, Gli luciferase reporter luminescence; inhibition, % at 5 µM; 340,000 compounds, 0.74% hits;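 active = inhibition above about 55%, limit read from the data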;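 also: 0% = DMSO-treated cells and 100% = wells with medium but no cells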
NCOA3 inh: human NCOA3 inhibition; HEK293 GAL4-SRC3 luciferase reporter, luminescence; inhibition, % at 3.6 µM; Q9Y6Q9; AID 588352; 360,000 compounds, 0.17% hits;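 active = inhibition above a per-campaign cutoff, the mean of all compounds plus 3 SD, cut at about 60% in these data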;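 also: 0% = DMSO-treated cells and 100% = gossypol-treated cells at 36 µM; higher means less SRC3-driven luciferase light from the GAL4 reporter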
NCOA1 inh: inhibitors of human steroid receptor coactivator 1 (SRC1); Q15788; inhibition, % at 3.6 µM; HEK293 GAL4-SRC1 luciferase reporter, luminescence; 360,000 compounds, 0.12% hits;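 active = inhibition above the campaign mean plus 3 SD, with each screening campaign given its own cutoff, cut at about 60% in these data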;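 also: 0% = DMSO treated cells and 100% = gossypol at 36 µM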
COUP-TFII inh: NR2F2 (human) inhibition, primary screen; 370,000 compounds, 0.7% hits; P24468; HEK293T NGFI-A luciferase reporter, luminescence; inhibition, % at 8.6 µM; AID 686940;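 active = inhibition above a per-plate cutoff, mean inhibition of test wells between control levels plus 3 SD, cut at about 38% in these data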;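 also: cells cotransfected with COUP-TFII expression vector driving the NGFI-A reporter; 0% = median of COUP-TF2 test wells and 100% = reporter-only cells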
Gli antag conf: Gli-SUFU antagonism confirmation, single concentration | shares compounds with Gli-Sufu antag | Sufu-KO-LIGHT cells, Gli luciferase reporter, luminescence | inhibition, % at 5 µM | 2,500 compounds, 40% hits | AID 602428;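 active = mean inhibition at 5 µM reaching about 45%, limit read from the data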;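 also: plate controls were DMSO-treated cells for no effect and wells lacking cells for full effect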
Gli cytotox: cytotoxic in Gli-SUFU antagonist counter-screen. shares compounds with Gli-Sufu antag. 2,500 compounds, 32% hits. AID 651994. Sufu-KO-LIGHT cells cytotoxicity, ATP luminescence. cytotoxicity, % at 5 µM;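 active = mean cytotoxicity at 5 µM above about 25%, limit read from the data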;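 also: cells exposed to compound overnight for roughly 16 to 18 hours; plate controls were DMSO wells with cells for no effect and medium without cells for full effect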
Wnt3a cs: counter-screen for Gli-SUFU antagonists: Wnt3a reporter inhibition; shares compounds with Gli-Sufu antag; Wnt-LIGHT cells, Wnt3a-driven luciferase reporter, luminescence; inhibition, % at 6.25 µM; 2,500 compounds, 20% hits; AID 651995;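 active = mean inhibition above about 25%, limit read from the data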
Numbers without * were called inactive; / = no result shown.

SMILES	SRC2 inh	LRH-1 inv ag	Gli-Sufu antag	NCOA3 inh	NCOA1 inh	COUP-TFII inh	Gli antag conf	Gli cytotox	Wnt3a cs
COCCN(Cc1cn(C)nc1-c1ccc(Oc2ccccc2)cc1)C(C)C	-12.2	8.8	56.7*	-2.4	1.4	13.5	17.2	14.8	-60.8
COc1ccc(N2CCN(C(=O)COC(=O)c3c(-c4ccccc4)noc3C)CC2)cc1	-10.0	-5.3	65.1*	-11.1	2.5	-1.4	15.7	-0.9	7.3
CN(C)CCCN1C(=O)C2CCc3[nH]c4ccccc4c3C2C1=O (stereo not drawn)	4.3	2.9	51.3	-6.5	-6.6	24.3	13.4	5.4	-7.4
O=C(Nc1ccccc1)Nc1ccccc1NS(=O)(=O)c1cccs1	-25.6	-9.7	2.6	1.4	-14.6	8.3	/	/	/
Cc1cc([N+](=O)[O-])ccc1P(=O)(O)c1ccc([N+](=O)[O-])cc1C	10.0	11.7	-0.6	2.6	0.5	-12.0	/	/	/
CC(=O)NCCC(=O)Nc1nc(-c2cccs2)c(-c2cccs2)s1	-22.2	-4.2	50.4	5.4	-0.4	1.1	21.9	6.5	-2.5
Cc1cccc(-c2cc(NC=O)c3ncc(-c4cccc(C(=O)N(C)C)c4)n3c2)c1	10.4	-10.4	/	-0.3	-1.1	5.0	/	/	/
Clc1cccc(CN2C3=NCCCN3c3ccccc32)c1	-4.4	7.7	56.1*	8.7	14.3	16.7	18.6	24.2	-38.3
FC(F)(F)c1nc(-c2cccs2)ncc1-c1nnnn1-c1ccc(Cl)cc1	9.2	4.3	58.0*	18.1	5.8	3.9	57.9*	38.8*	1.3
CC(C)(C)c1ccc(CN2C3=NCCCN3c3ccccc32)cc1	14.5	9.4	69.3*	26.1	23.0	7.8	60.1*	25.0	15.3
CCN(CC(=O)NCc1cccs1)C(=O)/C=C/c1cc(Br)ccc1OC(F)F	-0.6	9.9	53.5	-8.7	8.5	8.0	35.2	13.2	-7.7
C=CCn1c(CCC(O)COCCC)n[nH]c1=S (stereo not drawn)	-0.1	1.2	53.9	-1.0	-16.7	-10.2	10.7	22.0	-21.1
O=C(CCc1nc2ccccc2[nH]c1=O)OCC(=O)c1ccc(Cl)cc1	-5.6	4.1	-1.0	15.1	9.1	-0.3	/	/	/
CN(C(=O)c1cccc(NC(=O)Cc2ccc(NC(=O)C3CCCN(C(=O)CCc4ccccc4)C3)cc2)c1)C1CC1 (stereo not drawn)	8.1	16.8	11.1	1.8	11.5	10.3	/	/	/
COCCNC(=O)c1cccc(OC2CCN(Cc3ccc(C(=O)OC)cc3)CC2)c1	-10.1	2.4	59.9*	7.5	-0.1	9.3	15.6	-1.1	10.2
FC(F)Oc1ccc(-c2c[n+]3c(n2-c2ccccc2)CCCCC3)cc1	11.2	-2.1	59.9*	13.4	5.3	-21.3	69.5*	20.7	-6.7
CCCOc1ccccc1N/C(N)=N/c1nc(C)cc(C)n1	9.4	-10.0	24.0	-3.3	0.1	13.0	/	/	/
Cc1ccc(NC(=O)CNc2cccc(S(=O)(=O)N3CCOCC3)c2)cc1F	-6.2	-1.6	-2.5	10.8	-3.0	13.2	/	/	/
COC(=O)c1c[nH]c2c1-c1cc(C(=O)OCc3ccccc3)n(S(=O)(=O)c3ccc(C)cc3)c1C(=O)C2=O	-10.5	-1.3	55.1*	-8.2	8.1	-3.0	76.4*	51.0*	100.3*
O=C(Cn1ccc2cc(S(=O)(=O)N3CCCC3)ccc21)NCCc1ccccc1	-3.9	13.3	57.0*	1.5	-1.1	11.0	26.1	5.6	-17.4
C=CCN1C(=O)/C(=C\c2ccc(Cl)cc2)N=C1SCC(=O)NCCC	0.1	6.8	55.9*	-5.2	3.7	13.6	16.9	20.3	10.1
Cc1cc(Nc2ccccc2Br)n2nc(C)nc2n1	9.2	17.0	53.9	21.7	9.6	5.7	12.0	4.4	8.5
Cn1c(=O)[nH]c(=O)c2c1ncn2CCN1CCOCC1	-35.4	2.4	92.2*	9.6	-12.7	3.9	13.6	13.2	8.5
COc1ccc(Cl)cc1NC(=O)CCc1nnc2ccc(N3CCN(C)CC3)nn12	-9.0	20.5	59.8*	1.7	8.2	-3.1	35.9	13.0	-6.7
Cc1ccc(CSc2ccc3nnc(-c4cccnc4)n3n2)cc1	5.9	-5.8	52.4	-2.4	-5.5	-28.6	13.7	3.1	-3.4
SMILES	SRC2 inh	LRH-1 inv ag	Gli-Sufu antag	NCOA3 inh	NCOA1 inh	COUP-TFII inh	Gli antag conf	Gli cytotox	Wnt3a cs
COc1ccccc1CCc1nnc(CCC(=O)N(C)Cc2cccc3cnccc23)o1	-37.0	-73.1	-11.2	-43.1	-47.0	-56.3	/	/	/
CCCC1Oc2ccccc2C(=O)N(CC(=O)c2ccc3c(c2)OCCO3)C1=O (stereo not drawn)	-22.9	3.7	-48.4	-56.2	-2.0	-17.8	/	/	/
COc1ccccc1NC(=O)c1ccc2c(c1)N(CC#N)C(=O)C(C)(C)O2	-17.5	9.7	52.0	-7.5	-9.1	2.3	23.4	1.7	-21.2
O=C(CCN1C(=O)c2ccccc2S1(=O)=O)Nc1ccc2c(c1)OCCO2	-23.1	-12.1	-2.0	17.1	5.1	12.1	/	/	/
CCCNC(=O)C1(C)CCCN(C(=O)c2c(C)noc2C)C1 (stereo not drawn)	-0.1	10.8	/	4.0	-31.0	-12.6	/	/	/
Cc1ccc2oc(=O)c3cnn(CC(=O)NC4CCCCC4C)c3c2c1 (stereo not drawn)	-8.7	-3.5	99.3*	21.1	8.1	-18.2	20.2	11.1	1.1
O=C(NCc1ccc(F)cc1)C1(S(=O)(=O)c2ccc(Cl)cc2)CC1	-29.9	6.2	-7.8	-1.0	4.9	8.7	/	/	/
COc1ccc(-c2noc(CCC(=O)Nc3cccnc3)n2)cc1	8.3	-7.9	-1.9	-32.7	-16.1	0.8	/	/	/
O=C(Nc1c(F)c(F)c(F)c(F)c1F)OC[C@@H]1CSCCS(=O)(=O)N1	-4.9	/	/	/	/	4.3	/	/	/
O=C(COC(=O)c1cnc(Cl)c(Cl)c1)NCCC1=CCCCC1	-5.0	-7.5	50.9	-3.2	-25.2	11.2	9.4	17.1	0.0
COc1cccc(NC(=O)CNC(=O)[C@@H]2Cc3ccccc3CN2C(=O)OC(C)(C)C)c1	8.4	-6.4	65.2*	0.6	9.2	6.4	23.9	8.6	-26.9
Cc1cc2cc(CN(CC3CCCO3)C(=S)Nc3ccccc3)c(=O)[nH]c2cc1C (stereo not drawn)	17.3	12.4	62.8*	13.2	0.3	7.9	79.9*	50.4*	-1.4
C#CCN(C[C@H]1[C@H](OC(=O)Nc2c(C)noc2C)[C@H](OC(=O)Nc2c(C)noc2C)CN(C(=O)OC(C)C)N1C(=O)OC(C)C)S(=O)(=O)c1ccc(C)cc1	17.2	/	/	/	/	6.1	/	/	/
Cc1ccc(N2CCN(S(=O)(=O)c3c(C)nc4sccn4c3=O)CC2C)cc1 (stereo not drawn)	15.8	13.1	/	7.0	13.5	8.3	/	/	/
S=C(NCC1CCCO1)N1CCN(c2cccc(Cl)c2)CC1 (stereo not drawn)	2.3	-8.5	6.0	22.3	10.3	23.2	/	/	/
